These results are taken from PubChem BioAssay (NCATS).

Where “and” joins values, the source holds several entries; their conditions need not be identical. Identical values can stand only once. Inconclusive results are not listed. Calls of active or inactive are those of the source. Unless noted, calls come from the whole dose curve; as a rule, active = well fitted cell-killing curve with a large enough effect; inconclusive = small, poorly fitted or top-dose-only effect; inactive = flat fitted curve, though single readings scatter.

The nature of assay [1]: Cell Viability - LYMP2-025 (AID 976).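 Note: series mostly up to about 92 µM; plate controls were DMSO only for no effect and tetraoctylammonium bromide control for full effect.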 A digest of the protocol:
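Human lymphoblastoid LYMP2-025 cells, 2500/well, exposed 24 h at 37 C in complete medium in 1536-well qHTS. Viability as cellular ATP by CellTiter-Glo luminescence; AC50 from Hill fits of concentration-response data.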

Assay [2] in a line: Cell Viability - LYMP2-002 (AID 977).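 Note: series mostly up to about 92 µM; plate controls were DMSO only for no effect and 92 µM tetraoctylammonium bromide for full effect.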 In outline: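 Luminescent ATP readout (CellTiter-Glo, 30 min room temperature) after 24 h compound exposure at 37 C of a human lymphoblastoid line, 2500 cells/well. AC50 values derived by standard Hill fitting of qHTS concentration-response data.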
Assay [3] can be described thus: Cell Viability - LYMP2-006 (AID 978). Note: series mostly up to about 92 µM; % is set by controls: 0 for no effect and ±100 for the full control effect; nearly all actives have a fitted effect of over 60% in size. In outline:
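Concentration-dependent loss of intracellular ATP in a human lymphoblastoid line after 24 hr treatment at 37 C was measured by CellTiter-Glo luminescence, with AC50 values obtained from standard Hill-equation modelling.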

A short description of assay [4]: Cell Viability - LYMP2-007 (AID 979).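 Note: cells exposed to compound for 24 h before reading; 0% = DMSO only and the negative end = 92 µM tetraoctylammonium bromide; nearly all actives have a fitted effect of over 60% in size.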 In outline: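 Human lymphoblastoid LYMP2-007 cells (2500/well) preincubated 5 h at 37 C, then treated 24 h at 37 C in complete medium. Viability by CellTiter-Glo ATP luminescence after 30 min at room temperature; AC50 from Hill fits.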
Assay [5] can be described thus: Cell Viability - LYMP2-008 (AID 980). Note: % is set by controls: 0 for no effect and ±100 for the full control effect; nearly all actives have a fitted effect of over 60% in size. A digest of the protocol: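 LYMP2-008 lymphoblastoid cells (2500/well) plated 5 h, then treated 24 h at 37 C in complete medium. Viability read as intracellular ATP by CellTiter-Glo luminescence after 30 min at room temperature; AC50 from Hill fits.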
A short description of assay [6]: Cell Viability - LYMP2-010 (AID 981). Note: % is set by controls: 0 for no effect and ±100 for the full control effect; nearly all actives have a fitted effect of over 55% in size. In outline:
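Human lymphoblastoid LYMP2-010 cells (2500/well) treated 24 h at 37 C in complete medium; viability read as intracellular ATP by CellTiter-Glo luminescence. AC50 from Hill fits of concentration-response data; tetraoctylammonium bromide positive control.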

Assay [7] can be described thus: Cell Viability - LYMP2-012 (AID 982).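 Note: cellular ATP by luciferase luminescence where a drop means cytotoxicity; cells exposed to compound for one day before reading; 0% = DMSO only and full loss = 92 µM tetraoctylammonium bromide; nearly all actives have a fitted effect of over 55% in size.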
Assay [8] is described as follows: Cell Viability - LYMP2-014 (AID 983).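 Note: series mostly up to about 92 µM; plate controls were DMSO only for no effect and 92 µM tetraoctylammonium bromide for full effect; nearly all actives have a fitted effect of over 50% in size.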 A digest of the protocol:
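LYMP2-014 human lymphoblastoid cells, 2500/well, treated 24 h at 37 C in complete medium; viability by CellTiter-Glo ATP luminescence after 30 min at room temperature. AC50 from Hill fits of qHTS concentration-response; tetraoctylammonium bromide positive control.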

A short description of assay [9]: Cell Viability - LYMP2-016 (AID 984). Note: % is set by controls: 0 for no effect and ±100 for the full control effect; nearly all actives have a fitted effect of over 55% in size. A digest of the protocol:
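Acute toxicity in a Coriell human lymphoblastoid line is scored as loss of intracellular ATP over 24 h of treatment in complete medium. CellTiter-Glo signal is fitted across concentrations with the Hill equation to give AC50.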

Assay [10] in a line: Cell Viability - LYMP2-018 (AID 985).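 Note: compound exposure lasted 24 hr at 37 °C; plate controls were DMSO only for no effect and tetraoctylammonium bromide at 92 µM for full effect; nearly all actives have a fitted effect of over 50% in size.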 In outline: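 Human lymphoblastoid LYMP2-018 cells, 2500/well, settled 5 hr at 37 C then exposed to compound 24 hr at 37 C; intracellular ATP measured by CellTiter-Glo luminescence. AC50 from Hill-equation concentration-response fits.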
Assay [11] can be described thus: Cell Viability - LYMP2-020 (AID 986).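 Note: series mostly up to about 92 µM; plate controls were DMSO only for no effect and tetraoctylammonium bromide at 92 µM for full effect; nearly all actives have a fitted effect of over 55% in size.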 A digest of the protocol:
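Human lymphoblastoid LYMP2-020 cells (2500/well) preincubated 5 h at 37 C, then treated 24 h at 37 C. Viability measured as intracellular ATP by CellTiter-Glo luminescence after 30 min at room temperature; AC50 from Hill fits.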

Assay [12] is described as follows: Cell Viability - LYMP2-022 (AID 987). In outline:
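LYMP2-022 lymphoblastoid cells (2500/well, complete medium) were treated with compounds for 24 hours at 37 C; intracellular ATP was then read by CellTiter-Glo luminescence after 30 min at room temperature. AC50 values were derived from Hill-equation fits.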

The nature of assay [13]: Cell Viability - LYMP2-024 (AID 988).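 Note: plate controls were DMSO only for no effect and 92 µM tetraoctylammonium bromide for full effect; nearly all actives have a fitted effect of over 60% in size.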 A digest of the protocol: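 Human lymphoblastoid LYMP2-024 cells (2500/well) rested 5 hr, then treated with compound for 24 hr at 37 C in complete medium. Viability was measured as intracellular ATP by CellTiter-Glo luminescence. AC50 values came from Hill-equation fits.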
Assay [14] can be described thus: Cell Viability - LYMP2-026 (AID 989). Note: % is set by controls: 0 for no effect and ±100 for the full control effect; nearly all actives have a fitted effect of over 50% in size. In outline: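 Human lymphoblastoid LYMP2-026 cells, 2500/well, exposed to compound 24 h at 37 C in complete medium. Viability as intracellular ATP by CellTiter-Glo luminescence; AC50 from Hill fits of qHTS concentration-response.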
Assay [15] can be described thus: Cell Viability - LYMP1-002 - Assay at 24 hr (AID 993). Note: % is set by controls: 0 for no effect and ±100 for the full control effect. In outline:
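Human lymphoblastoid LYMP1-002 cells (2500/well) treated 24 h at 37 °C; viability as intracellular ATP by CellTiter-Glo luminescence. Tetraoctylammonium bromide as positive control; AC50 from Hill-equation fits of qHTS concentration-response.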

The nature of assay [16]: Cell Viability - LYMP1-002 - Assay at 40 hr (AID 994). A digest of the protocol: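 LYMP1-002 human lymphoblastoid cells (2500/well, complete medium) were treated with compounds for 40 hr at 37 C. Intracellular ATP was measured by CellTiter-Glo luminescence, and AC50 values came from Hill-equation fits of concentration-response data; tetraoctylammonium bromide was the positive control.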

In assay [17] the target is Estrogen receptor (Homo sapiens) (UniProt P03372). Kind of assay: qHTS assay for small molecule antagonists of estrogen receptor alpha signaling (AID 588513; active = well fitted curve in the direction sought with a large enough effect in the signal ratio, with a control signal flat, not every such curve was filed as active; the % refers to the signal ratio; note: % is set by controls: 0 for no effect and ±100 for the full control effect). In outline: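 Cells were plated at 5000/well and incubated 4 h at 37 C. Compounds were added as 1:2 dilution series, duplicates. 17-beta-estradiol (0.5nM final) was added for 18 h before CCF4 detection.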
Estrogen receptor (Homo sapiens), sequence (P03372 whole entry, looked up): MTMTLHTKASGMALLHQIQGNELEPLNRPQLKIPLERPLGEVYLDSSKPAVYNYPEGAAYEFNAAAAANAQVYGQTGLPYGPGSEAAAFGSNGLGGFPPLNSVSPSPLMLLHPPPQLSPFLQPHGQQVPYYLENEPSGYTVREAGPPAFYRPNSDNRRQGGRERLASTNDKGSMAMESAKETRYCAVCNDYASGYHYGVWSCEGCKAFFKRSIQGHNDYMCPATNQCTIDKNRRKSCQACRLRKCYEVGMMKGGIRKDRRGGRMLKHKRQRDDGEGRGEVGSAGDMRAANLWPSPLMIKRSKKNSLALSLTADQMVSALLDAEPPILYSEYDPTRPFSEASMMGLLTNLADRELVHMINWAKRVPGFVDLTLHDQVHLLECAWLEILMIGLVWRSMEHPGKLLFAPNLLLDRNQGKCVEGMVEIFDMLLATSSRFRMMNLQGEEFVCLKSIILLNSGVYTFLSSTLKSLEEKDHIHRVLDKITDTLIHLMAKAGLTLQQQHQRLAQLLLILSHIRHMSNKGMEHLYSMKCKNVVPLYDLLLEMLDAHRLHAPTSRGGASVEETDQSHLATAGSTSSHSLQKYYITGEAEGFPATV
Background: qHTS replaces the single test concentration by a dilution series.

For assay [18] the target is unchanged. Kind of assay: qHTS assay for small molecule agonists of estrogen receptor alpha signaling (AID 588514; calls by dose curve;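 note: 0% = vehicle only and 100% = reference agonist; nearly all actives have a fitted effect of over 70% in size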). In outline: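 ER-alpha-UAS-bla GripTite HEK293 cells, 5000/well in 2% charcoal/dextran-stripped FBS medium, treated with compound titrations 18 h at 37 C. CCF4 beta-lactamase read by fluorescence after 2 h RT; normalised to 20 nM 17-beta-estradiol (100%) and DMSO (0%), Hill fit for EC50 and efficacy.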

For assay [19], the target named is Bile acid receptor (Homo sapiens) (UniProt Q96RI1). The assay is described as follows: qHTS assay for small molecule antagonists of farnesoid X receptor signaling (AID 588526; calls by dose curve; note: % is set by controls: 0 for no effect and ±100 for the full control effect). A digest of the protocol: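 Concentration-response titrations were fitted to the Hill equation for half-maximal inhibition and maximal response, with data normalised to 50 uM chenodeoxycholic acid and DMSO control wells. Cells: FXR-UAS-bla HEK293T, dialyzed FBS.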
Bile acid receptor (Homo sapiens), sequence (Q96RI1 whole entry, looked up): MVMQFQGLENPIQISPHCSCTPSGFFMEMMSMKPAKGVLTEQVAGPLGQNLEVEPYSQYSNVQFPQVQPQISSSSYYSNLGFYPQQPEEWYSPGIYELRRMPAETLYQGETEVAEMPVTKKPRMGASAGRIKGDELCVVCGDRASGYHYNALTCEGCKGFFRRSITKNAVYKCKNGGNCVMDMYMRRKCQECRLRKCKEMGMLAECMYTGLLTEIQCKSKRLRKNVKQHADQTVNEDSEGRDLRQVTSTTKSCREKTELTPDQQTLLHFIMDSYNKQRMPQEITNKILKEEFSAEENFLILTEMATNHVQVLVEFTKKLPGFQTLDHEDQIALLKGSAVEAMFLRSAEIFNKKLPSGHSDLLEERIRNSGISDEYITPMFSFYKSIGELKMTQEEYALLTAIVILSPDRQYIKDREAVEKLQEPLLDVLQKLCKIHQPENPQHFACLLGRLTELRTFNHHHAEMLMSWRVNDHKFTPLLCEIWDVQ

Assay [20] shares this target. The assay is described as follows: qHTS assay for small molecule agonists of farnesoid X receptor signaling (AID 588527; calls by dose curve;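 note: series mostly up to about 77 µM; 0% = vehicle basal and 100% = reference agonist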). The following applies: HEK293T FXR-UAS-bla, beta-lactamase ratio, 16 h; stronger effect = higher value. A digest of the protocol:
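Agonist-mode beta-lactamase reporter in GeneBLAzer FXR-UAS-bla HEK293T cells, titration up to 92 uM, 16 h exposure at 37 C, CCF4 fluorescence. Response scaled to DMSO (0%) and 100 uM chenodeoxycholic acid (100%), then Hill-fitted for EC50 and efficacy.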

The target in assay [21] is Peroxisome proliferator-activated receptor delta (Homo sapiens) (UniProt Q03181). The assay is described as follows: qHTS assay for small molecule agonists of peroxisome proliferator-activated receptor delta signaling (AID 588534; calls by dose curve;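 note: 0% = DMSO basal wells and 100% = positive control agonist at 10 µM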). In outline: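 Cells carrying a PPAR-delta beta-lactamase reporter were treated with compounds for 18 h at 37 °C in agonist mode. CCF4 fluorescence was read after 2 h; EC50 and efficacy from Hill fits.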
Peroxisome proliferator-activated receptor delta (Homo sapiens), sequence (Q03181 whole entry, looked up): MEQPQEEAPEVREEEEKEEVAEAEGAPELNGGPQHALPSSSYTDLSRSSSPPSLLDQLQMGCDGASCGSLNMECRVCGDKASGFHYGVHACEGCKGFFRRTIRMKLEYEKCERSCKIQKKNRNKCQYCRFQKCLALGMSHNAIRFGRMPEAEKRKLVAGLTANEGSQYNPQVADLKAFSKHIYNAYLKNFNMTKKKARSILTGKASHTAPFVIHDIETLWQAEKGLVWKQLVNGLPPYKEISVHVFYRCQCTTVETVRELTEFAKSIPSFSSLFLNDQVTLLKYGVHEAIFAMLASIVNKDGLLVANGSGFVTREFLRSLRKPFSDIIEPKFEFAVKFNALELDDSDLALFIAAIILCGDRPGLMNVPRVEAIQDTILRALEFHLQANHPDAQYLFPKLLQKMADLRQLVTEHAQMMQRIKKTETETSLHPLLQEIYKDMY

The nature of assay [22]: qHTS assay for small molecule antagonists of peroxisome proliferator-activated receptor delta signaling (AID 588535).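 Note: cells co-treated with a PPAR-delta agonist as stimulator during compound exposure.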 To be noted: HEK293T PPARd-UAS-bla, beta-lactamase FRET ratio, 18 h; 460 nm channel. In outline: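 Reporter: UAS-bla under PPAR-delta response element, HEK293T host. Medium: 2% charcoal/dextran FBS. Dosing: titration, 18 hrs, 37 C. Detection: CCF4, 2 hrs RT, 405 ex/460 and 530 em.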

The target of assay [23] is Peroxisome proliferator-activated receptor gamma (Homo sapiens) (UniProt P37231). The assay is described as follows: qHTS assay for small molecule agonists of peroxisome proliferator-activated receptor gamma signaling (AID 588536; active = well fitted curve in the direction sought with a large enough effect in the signal ratio, with a control signal flat, not every such curve was filed as active; the % refers to the signal ratio;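 note: 0% = DMSO basal wells and 100% = rosiglitazone at 2 µM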). A digest of the protocol: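 Ratiometric blue/green fluorescence (405 nm excitation; 460 and 530 nm emission) from CCF4-loaded HEK293 reporter cells serves as signal. Exposure to test compounds lasts 16 h at 37 C in medium containing 1% charcoal/dextran-treated serum.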
Peroxisome proliferator-activated receptor gamma (Homo sapiens), sequence (P37231 whole entry, looked up): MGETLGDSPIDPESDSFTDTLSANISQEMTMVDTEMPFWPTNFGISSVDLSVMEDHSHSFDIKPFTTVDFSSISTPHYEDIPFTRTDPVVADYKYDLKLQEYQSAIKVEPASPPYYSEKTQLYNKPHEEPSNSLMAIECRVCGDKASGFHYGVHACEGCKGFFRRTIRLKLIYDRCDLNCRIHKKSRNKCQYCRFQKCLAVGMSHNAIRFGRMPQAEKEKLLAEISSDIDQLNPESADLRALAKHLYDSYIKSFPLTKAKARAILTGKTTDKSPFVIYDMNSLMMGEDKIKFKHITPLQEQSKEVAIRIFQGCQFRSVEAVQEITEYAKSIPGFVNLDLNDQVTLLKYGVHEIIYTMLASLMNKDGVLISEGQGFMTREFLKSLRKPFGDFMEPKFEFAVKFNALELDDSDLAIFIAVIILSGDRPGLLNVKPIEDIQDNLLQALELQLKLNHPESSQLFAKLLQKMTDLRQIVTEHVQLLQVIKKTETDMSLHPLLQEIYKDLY

On to `Cc1ccc([N+](=O)[O-])cc1C`, for which the Potency result in assay [1], in assay [2], in assay [3], in [4], in assay [5] and in assay [6] was “inactive” in each case. Further, the Potency entry in assay [7], in [8], in assay [9], in assay [10], in assay [11] and in assay [12] was “inactive” each time. The Potency result in [13], in assay [14], in assay [15], in [16], in assay [17] and in assay [18] was “inactive” in each case. The compound was classed as inactive in assay [19], in assay [21] and in assay [23]. In [20], the activation is -0.387% (inactive) and 0.526% (inactive). Moreover, in assay [22], the max response was -1.38%.
